Results on 33 compounds are retold here after PubChem BioAssay (EPA / NIEHS).

Several values for one entry are separate records, joined by “and”; a condition that tells them apart may be missing. Equal values may be shown once. Results filed as inconclusive are left out. Some compounds were tested as several samples or in several runs, with calls that do not always agree. Activity calls are given as the source filed them. How the source made its calls, unless noted: active means hit-call score of the fitted dose curve at least 0.9, where 1 is the maximum; inconclusive means response in the unintended direction; inactive means score below 0.9.

Read-out in assay [1]: Cellular tumor antigen p53 (Homo sapiens) (UniProt P04637)
Description: LTEA_HepaRG_TP53: Life Technologies and Expression Analysis (LTEA) Assay for Tumor Protein P53 (TP53) using HepaRG (AID 2283537; active means hit-call score of the fitted dose curve at least 0.9, where 1 is the maximum; inactive means score below 0.9). To be noted: mRNA level, 48 h; actives raise or lower the signal. An outline of the steps: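 Differentiated HepaRG cells in serum-free induction medium exposed 48 h in duplicate to 8 half-log concentrations, top 100 uM, 0.5% DMSO. TP53 mRNA by TaqMan qRT-PCR (Fluidigm), normalized to ACTB, GAPDH, POLR2A; fitted bidirectionally versus DMSO.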

Read-out in assay [2]: UDP glucuronosyltransferase (UGT1A1), UGT1A1 (gene 54658)
The experiment in a line: LTEA_HepaRG_UGT1A1: Life Technologies and Expression Analysis (LTEA) Assay for UDP glucuronosyltransferase (UGT1A1) using HepaRG (AID 2283538; active means hit-call score of the fitted dose curve at least 0.9, where 1 is the maximum; inactive means score below 0.9). To be noted: mRNA level, 48 h; actives raise or lower the signal. A digest of the protocol:
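mRNA induction or loss of UGT1A1, by TaqMan qRT-PCR, in duplicate HepaRG wells after 48 h exposure to half-log dilutions topping at 100 uM; DMSO (0.5%) served as baseline.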

Read-out in assay [3]: UDP glucuronosyltransferase (UGT1A6), UGT1A6 (gene 54578)
Description: LTEA_HepaRG_UGT1A6: Life Technologies and Expression Analysis (LTEA) Assay for UDP glucuronosyltransferase (UGT1A6) using HepaRG (AID 2283539; active means hit-call score of the fitted dose curve at least 0.9, where 1 is the maximum; inactive means score below 0.9). The following applies: mRNA level, 48 h; actives raise or lower the signal. A digest of the protocol:
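Endpoint is UGT1A6 transcript induction or loss in a human liver cell line, quantified by TaqMan qRT-PCR 48 h after dosing. Concentrations ran from 100 uM downward in half-log steps in 0.5% DMSO; activity was fitted in both directions versus vehicle.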

Assay [4] is described as follows: LTEA_HepaRG_LDH_cytotoxicity: Cytotoxicity Assessment in the Life Technologies and Expression Analysis (LTEA) Assay (AID 2283563).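 On AC50: LDH activity released into spent culture medium as a marker of cell death.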 A digest of the protocol:
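Human HepaRG hepatic cells are treated with test chemicals for 48 h at up to 100 uM in 0.5% DMSO. Cytotoxicity is scored from medium LDH against the vehicle control.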

Assay [5] is described as follows: ATG_XTT_Cytotoxicity: Cytotoxicity Assessment in the Attagene TRANS-FACTORIAL HepG2 Assay (AID 2283584).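 On AC50: XTT signal for cell number as viability in transfected HepG2 cells; cells exposed to compound for 24 h before reading; active means loss of viability signal versus DMSO baseline.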 An outline of the steps:
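Transfect HepG2 with GAL4-UAS reporter units, dose compound, incubate 24 h, then measure viable cell number by XTT. Fit concentration response against DMSO baseline.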

Assay [6] in a line: TOX21_p53_BLA_p2_viability: Viability Assessment in the Tox21 HCT-116 p53 Agonism Beta-lactamase Assay, Phase 2 (AID 2283591).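 Further: compound exposure lasted 16 h at 37 °C; actives lower the ATP signal meaning cytotoxicity.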 An outline of the steps: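 Cytotoxicity readout: CellTiter-Glo ATP luminescence, 30 min at room temperature, after the beta-lactamase read. Cells were HCT116 exposed 16 h at 37C to compounds pin-transferred at 217-fold dilution from DMSO stocks.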
Assay [7] concerns the target Cellular tumor antigen p53 (Homo sapiens) (UniProt P04637). Description: TOX21_p53_BLA_p2_ratio: Tox21 HCT-116 p53 Agonism Beta-lactamase Assay, Ratio, Phase 2 (AID 2283592). An outline of the steps:
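Cleaved-to-uncleaved substrate ratio (460 vs 530 nm) measured in HCT116 cells with an inducible beta-lactamase reporter linked to p53 activity. Compounds incubated 16 h at 37C before 2 h room-temperature CCF4-AM loading.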

A short description of assay [8]: TOX21_p53_BLA_p3_viability: Viability Assessment in the Tox21 HCT-116 p53 Agonism Beta-lactamase Assay, Phase 3 (AID 2283593).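 Further: cells exposed to compound for 16 h before reading.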 An outline of the steps:
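Cellular ATP was quantified by CellTiter-Glo luminescence, read after 30 min at room temperature. Beforehand, HCT116 cells (4000/well) received compound 5 h post-seeding, 217-fold diluted from DMSO, then incubated 16 h at 37C.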

In assay [9] the target is Cellular tumor antigen p53 (Homo sapiens) (UniProt P04637). Description: TOX21_p53_BLA_p3_ratio: Tox21 HCT-116 p53 Agonism Beta-lactamase Assay, Ratio, Phase 3 (AID 2283596). An outline of the steps:
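Cells were seeded at 4000/well, rested 5 h at 37C, then dosed with DMSO compound solutions (217-fold dilution) for 16 h. CCF4-AM substrate was loaded for 2 h at room temperature, and the 460/530 nm emission ratio was fitted for gain of signal versus DMSO.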

Assay [10] in a line: TOX21_p53_BLA_p4_viability: Viability Assessment in the Tox21 HCT-116 p53 Agonism Beta-lactamase Assay, Phase 4 (AID 2283597).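 Further: hits lower the luminescence signal meaning cytotoxicity.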 A digest of the protocol: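 Viability is taken as cellular ATP: after 16 h compound exposure of HCT116 cells and a 2 h room-temperature CCF4-AM substrate step, CellTiter-Glo reagent is added and luminescence is measured 30 min later.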

Cellular tumor antigen p53 (Homo sapiens), sequence (P04637 whole entry, looked up): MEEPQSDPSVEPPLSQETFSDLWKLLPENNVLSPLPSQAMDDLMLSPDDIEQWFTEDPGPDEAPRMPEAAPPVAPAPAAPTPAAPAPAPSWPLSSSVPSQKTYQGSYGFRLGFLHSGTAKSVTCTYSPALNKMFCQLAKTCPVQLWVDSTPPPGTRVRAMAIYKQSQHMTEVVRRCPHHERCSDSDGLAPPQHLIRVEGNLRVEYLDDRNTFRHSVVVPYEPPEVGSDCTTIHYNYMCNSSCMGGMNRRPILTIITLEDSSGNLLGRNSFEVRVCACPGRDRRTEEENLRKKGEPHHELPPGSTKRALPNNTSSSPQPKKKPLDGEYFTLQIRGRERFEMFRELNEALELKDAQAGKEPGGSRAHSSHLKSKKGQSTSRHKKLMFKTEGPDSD

For `Cn1sc(Cl)cc1=O`, the call in [1], in assay [2], in assay [3], in assay [4], in assay [5] and in assay [6] was inactive. For the same compound, the result in [7], in assay [8] and in [9] was inactive. Further, the AC50 (as a rule, the concentration at which the activity in the assay is half-maximal) in assay [8] is 29.8 µM (active).
With `ClCC(Cl)CCl`, the compound was called inactive in assay [1], in assay [2], in assay [3], in assay [4], in assay [5] and in [6]. Moreover, the result in [7], in assay [8], in assay [9] and in [10] was inactive.
As to `C[C@]12CCC(=O)C[C@@H]1CC[C@@H]1[C@@H]2CC[C@]2(C)[C@@H](O)CC[C@@H]12`, the compound was called inactive in assay [1], in [2], in assay [3], in assay [4], in [5] and in assay [6]. In addition, the outcome in assay [7], in [9] and in [10] was inactive.
Take `CCN1CCC2(CC1)COc1cc3c(cc12)N(C(=O)c1ccc(-c2ccc(-c4nnc(C)o4)cc2C)cc1)CC3`: the AC50 in assay [1] is 46.8 µM (active); in [3] it was 15.4 µM (active); in assay [4], 24.6 µM (active); in [6] it was 54.7 µM (active); in [7] it was 64.8 µM (active); in assay [10], 45.7 µM (active). The call in assay [2] and in [9] was inactive.
Regarding `CCC(C)(C)c1ccc(O)c(C(C)(C)CC)c1`, the compound was called inactive in assay [1], in [2], in assay [3], in assay [4] and in assay [5]. Besides, the AC50 was 46.1 µM (active) and 45.7 µM (active) in [6]; 72.7 µM (active) and 66.4 µM (active) in [7]; 79.3 µM (active) and 85.5 µM (active) in assay [9]; 23 µM (active) and 53.5 µM (active) in [10].
Turning to `COS(=O)(=O)c1ccc(C)cc1`, the compound was called inactive in assay [5].
Take `CC(C)(c1ccccc1)c1ccc(O)c(C(C)(C)c2ccccc2)c1`: the outcome in assay [1] and in assay [3] was inactive. Further, the AC50 in assay [2] is 12.2 µM (active); in assay [4], 72.2 µM (active); in assay [7] it was 43.2 µM (active) and 46.9 µM (active); in assay [8], 40.5 µM (active) and 53.8 µM (active); in [9], 80.6 µM (active) and 83.7 µM (active); in assay [10], 12.1 µM (active) and 16.6 µM (active).
Turning to `CCOP(=S)(OCC)SCSP(=S)(OCC)OCC`, the AC50 in assay [1] is 0.217 µM (active); in assay [2], 14.8 µM (active). Further, the compound was called inactive in assay [3], in assay [4], in assay [5], in assay [7] and in [10].
With `c1ccc(N=NNc2ccccc2)cc1`, the outcome in assay [6], in assay [7], in assay [9] and in [10] was inactive.
For the compound `COc1cccc(C=O)c1`, the compound was called inactive in assay [5], in assay [7] and in assay [9].
With `COP(=S)(OC)Oc1ccc(Sc2ccc(OP(=S)(OC)OC)cc2)cc1`, the compound was classed as inactive in assay [6], in [7], in assay [9] and in [10].
Take `O=C(NCO)NCO`: the result in [5], in [9] and in assay [10] was inactive.
With `O=C(OC1CCCCC1)c1ccccc1C(=O)OC1CCCCC1`, the outcome in assay [7] and in assay [10] was inactive.
With `OCC(O)CCl` (stereo not given), the outcome in assay [7], in assay [8], in assay [9] and in [10] was inactive.
For `COC(=O)Cc1ccccc1`, the call in [5] and in assay [9] was inactive.
For the compound `NNC(=S)NN`, the outcome in [7], in assay [8], in assay [9] and in [10] was inactive.
Turning to `CCC[CH2][Sn]([Cl])([Cl])[Cl]`, the outcome in assay [6], in [7] and in assay [9] was inactive.
On to `COP(=S)(OC)Oc1cc(Cl)c(Cl)cc1Cl`, for which the outcome in assay [7], in assay [8], in [9] and in assay [10] was inactive.
Consider `COP(=S)(OC)Oc1cc(Cl)c(Br)cc1Cl`, for which the AC50 in [7] was 70.1 µM (active); in assay [9], 46.8 µM (active). In [10], the compound was classed as inactive.
As for `CCCCCCCCCCCCCCCC[n+]1ccccc1`, in assay [9], the AC50 is 36.1 µM (active) and 53.2 µM (active); the outcome was inactive. Also, the AC50 in assay [10] was 66.5 µM (active) [middle of 4 runs].
As for `COc1ccccc1OC`, the result in [5], in [7], in [9] and in assay [10] was inactive.
With `Nc1cccc(Cl)c1`, the call in [5], in assay [7], in assay [9] and in assay [10] was inactive.
`COP(=S)(OC)Oc1ccc(S(=O)(=O)N(C)C)cc1`: the result in assay [5], in assay [7], in [9] and in assay [10] was inactive.
As to `O=C(CCl)CCl`, the result in assay [5], in assay [9] and in [10] was inactive. Further, the AC50 in assay [8] is 19.3 µM (active) and 22.3 µM (active).
On to `CC(=O)C(Cl)C(=O)N(C)C` (stereo not given), for which the result in assay [5], in assay [7], in assay [9] and in assay [10] was inactive.
For `CCC[CH2][Sn]([CH2]CCC)([CH2]CCC)[O]C(=O)c1ccccc1`, the AC50 in assay [5] is 0.906 µM (active); in [7], 23.9 µM (active); in [9] it was 24.4 µM (active); in assay [10], 0.953 µM (active).
For the compound `C1CCC(NC2CCCCC2)CC1`, the call in [5], in [7], in assay [9] and in assay [10] was inactive.
For the compound `c1cc[c]([Hg][c]2ccccc2)cc1`, the values for the AC50 in assay [7] and in assay [10] were 15.2 µM (active) and 79.3 µM (active), respectively. The outcome in [9] was inactive.
For `N#CN=C(N)N`, the result in [7], in assay [9] and in assay [10] was inactive.
Turning to `NN=C(N)N`, the result in [7] and in [9] was inactive.
As to `Nc1ccc(N=Nc2ccc(-c3ccc(N=Nc4c(S(=O)(=O)O)cc5cc(S(=O)(=O)O)c(N=Nc6ccccc6)c(O)c5c4N)cc3)cc2)c(N)c1`, the outcome in [7], in [8], in assay [9] and in assay [10] was inactive.
With `C=C(C)C#N`, the call in assay [5], in assay [7], in [9] and in [10] was inactive.
Take `CCCCP(CCCC)CCCC`: the compound was called inactive in [6], in assay [7], in assay [8], in assay [9] and in assay [10].
